The panel holds about 83,000 compounds, 20% with a hit somewhere; the sample as a whole holds those more often.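 In brief: 96-well plates, 48 h treatment, single concentration, percent growth endpoint.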
Legend:
Assay in all cases: NCI-60 one-dose screen, 48 h (100 = growth as untreated, 0 = no growth, -100 = all killed)
Settings in all cases: 10 µM unless noted; active means growth percent below 10; inactive means the rest
DU-145 prostate = tested on: DU-145 prostate
K-562 leukemia = tested on: K-562 leukemia
MALME-3M melanoma = tested on: MALME-3M melanoma
MDA-MB-231 breast = tested on: MDA-MB-231 breast
RXF 393 renal = tested on: RXF 393 renal
SF-268 CNS = tested on: SF-268 CNS
SF-295 CNS = tested on: SF-295 CNS
SF-539 CNS = tested on: SF-539 CNS
UACC-257 melanoma = tested on: UACC-257 melanoma
M14 melanoma = tested on: M14 melanoma
HCT-15 colon = tested on: HCT-15 colon
HT29 colon = tested on: HT29 colon
SNB-75 CNS = tested on: SNB-75 CNS
SNB-19 CNS = tested on: SNB-19 CNS
U251 CNS = tested on: U251 CNS
PC-3 prostate = tested on: PC-3 prostate
SK-MEL-5 melanoma = tested on: SK-MEL-5 melanoma
UACC-62 melanoma = tested on: UACC-62 melanoma
LOX IMVI melanoma = tested on: LOX IMVI melanoma
SK-MEL-28 melanoma = tested on: SK-MEL-28 melanoma

Measured: growth

CCC1S/C(=N\N=C(/C)c2cccs2)N(c2ccccc2)C1=O (stereo not given)
inactive: DU-145 prostate 123% | K-562 leukemia 110% | MALME-3M melanoma 181% | MDA-MB-231 breast 97.7% | RXF 393 renal 97.3% | SF-268 CNS 89.3% | SF-295 CNS 123% | SF-539 CNS 124% | UACC-257 melanoma 97.5% | M14 melanoma 141% | HCT-15 colon 99% | HT29 colon 91% | SNB-75 CNS 110% | SNB-19 CNS 114% | U251 CNS 105% | PC-3 prostate 98.4% | SK-MEL-5 melanoma 84.4% | UACC-62 melanoma 117% | LOX IMVI melanoma 105% | SK-MEL-28 melanoma 118%

Nn1c(SCC(=O)Nc2cc(Cl)c(Cl)cc2Cl)nnc1-c1cc(F)c(Cl)cc1Cl
inactive: DU-145 prostate 113% | K-562 leukemia 90.2% | MALME-3M melanoma 121% | MDA-MB-231 breast 127% | RXF 393 renal 151% | SF-268 CNS 110% | SF-295 CNS 109% | SF-539 CNS 108% | UACC-257 melanoma 108% | M14 melanoma 96.7% | HCT-15 colon 150% | HT29 colon 110% | SNB-75 CNS 106% | SNB-19 CNS 102% | U251 CNS 114% | PC-3 prostate 97.8% | SK-MEL-5 melanoma 78.4% | UACC-62 melanoma 146% | LOX IMVI melanoma 129% | SK-MEL-28 melanoma 135%

Cc1cn([C@]2(CF)O[C@H](CO)C2C)c(=O)[nH]c1=O (stereo not given in full)
inactive: DU-145 prostate 124% | K-562 leukemia 104% | MALME-3M melanoma 113% | MDA-MB-231 breast 116% | RXF 393 renal 101% | SF-268 CNS 112% | SF-295 CNS 121% | SF-539 CNS 110% | UACC-257 melanoma 103% | M14 melanoma 118% | HCT-15 colon 112% | HT29 colon 112% | SNB-75 CNS 116% | SNB-19 CNS 118% | U251 CNS 103% | PC-3 prostate 117% | SK-MEL-5 melanoma 89.4% | UACC-62 melanoma 122% | LOX IMVI melanoma 97.9% | SK-MEL-28 melanoma 121%

O=C(C[n+]1ccccc1Cl)c1ccc2c(c1)CCCC2
inactive: DU-145 prostate 97.1% | K-562 leukemia 82.9% | MALME-3M melanoma 81.8% | MDA-MB-231 breast 99.7% | RXF 393 renal 95.8% | SF-268 CNS 99.5% | SF-295 CNS 99.4% | SF-539 CNS 97.6% | UACC-257 melanoma 101% | M14 melanoma 86.2% | HCT-15 colon 102% | HT29 colon 79.7% | SNB-75 CNS 88.4% | SNB-19 CNS 108% | U251 CNS 97.7% | PC-3 prostate 87.3% | SK-MEL-5 melanoma 98.4% | UACC-62 melanoma 106% | LOX IMVI melanoma 101% | SK-MEL-28 melanoma 105%

O=C(O)c1ccc(-n2cc(/C=N/Nc3ccc(F)cc3)c(-c3cccc(C(F)(F)F)c3)n2)cc1
inactive: DU-145 prostate 81.6% | K-562 leukemia 11.1% | MALME-3M melanoma 88.2% | MDA-MB-231 breast 87.8% | RXF 393 renal 101% | SF-268 CNS 67% | SF-295 CNS 54% | SF-539 CNS 75.6% | UACC-257 melanoma 91.2% | M14 melanoma 51.3% | HCT-15 colon 53.6% | HT29 colon 86.8% | SNB-75 CNS 88.4% | SNB-19 CNS 91.3% | U251 CNS 84.9% | PC-3 prostate 62.6% | SK-MEL-5 melanoma 87.6% | UACC-62 melanoma 24.1% | LOX IMVI melanoma 42.8% | SK-MEL-28 melanoma 96.1%

Cc1cc[n+](CCCC[n+]2ccc(C)cc2)cc1
inactive: DU-145 prostate 101% | K-562 leukemia 109% | MALME-3M melanoma 97.6% | MDA-MB-231 breast 105% | RXF 393 renal 106% | SF-268 CNS 102% | SF-295 CNS 103% | SF-539 CNS 102% | UACC-257 melanoma 111% | M14 melanoma 95.4% | HCT-15 colon 93% | HT29 colon 113% | SNB-75 CNS 106% | SNB-19 CNS 107% | U251 CNS 102% | PC-3 prostate 88.7% | SK-MEL-5 melanoma 99.2% | UACC-62 melanoma 97.5% | LOX IMVI melanoma 94.4% | SK-MEL-28 melanoma 105%

N#CC(C#N)=C(C#N)c1c[nH]c2ccccc12
inactive: DU-145 prostate 88% | K-562 leukemia 91.3% | MALME-3M melanoma 86.1% | MDA-MB-231 breast 84.8% | RXF 393 renal 88.2% | SF-268 CNS 90.7% | SF-295 CNS 103% | SF-539 CNS 80.4% | UACC-257 melanoma 85.2% | M14 melanoma 79.7% | HCT-15 colon 73.3% | HT29 colon 80.4% | SNB-75 CNS 79.6% | SNB-19 CNS 92.9% | U251 CNS 86.3% | PC-3 prostate 73.1% | SK-MEL-5 melanoma 92.8% | UACC-62 melanoma 82.9% | LOX IMVI melanoma 82.3% | SK-MEL-28 melanoma 108%

COc1ccc(-c2nnc(SCC(=O)Nc3ccc(C(=O)/C=C/c4ccc(OC)c(OC)c4)cc3)o2)cc1
inactive: DU-145 prostate 93.7% | K-562 leukemia 61.7% | MALME-3M melanoma 100% | MDA-MB-231 breast 96.6% | RXF 393 renal 104% | SF-268 CNS 98.2% | SF-295 CNS 96.5% | SF-539 CNS 96% | UACC-257 melanoma 73.7% | M14 melanoma 105% | HCT-15 colon 74.8% | HT29 colon 87.1% | SNB-75 CNS 87.5% | SNB-19 CNS 89.6% | U251 CNS 66.9% | PC-3 prostate 79.8% | SK-MEL-5 melanoma 75.9% | UACC-62 melanoma 82.9% | LOX IMVI melanoma 77.1% | SK-MEL-28 melanoma 99.5%

Reference: PubChem BioAssay (NCI)
